Records with an inconclusive call do not appear. Active and inactive are the calls of the source. Calls come from the whole dose curve; as a rule, active = well fitted inhibition curve with a large enough effect; inconclusive = small, poorly fitted or top-dose-only effect; inactive = flat fitted curve, though single readings scatter.
test system: HaCat; experiment: Cytotoxic Profiling of Annotated Libraries Using Quantitative High-Throughput Screening (AID 1296008); details: Five cell lines viability, CellTiter-Glo ATP luminescence, 48-72 h; max response: active compounds read low; note: nearly all actives have a fitted effect of over 60% in size
Procedure, shortened: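 Compounds were pin-transferred onto cells and incubated 48 or 72 hr at 37 degree Celsius, 95% humidity. CellTiter-Glo was added, plates sat 10 min at room temperature, then ATP-coupled luminescence was imaged as the viability read-out.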

Structure (SMILES)	outcome
Oc1ccc2c(-c3c(-c4ccccn4)nn4c3CCC4)ccnc2c1	inactive
C=C1C(=O)O[C@@H]2CC(C)=C([C@@H](C)CCCOC(C)=O)[C@@H](O)[C@H]12	inactive
COC(=O)c1[nH]c(=O)c2ccccc2c1-c1ccc[nH]1	inactive
C[C@@H]1O[C@@H](O[C@@H]2[C@@H](O)[C@H](O[C@H]3[C@H](O[C@H]4CC[C@@]5(C)C(CC[C@]6(C)C5CC=C5[C@@H]7CC(C)(C)CC[C@]7(C(=O)O[C@@H]7O[C@H](CO)[C@@H](O)[C@H](O)[C@H]7O)CC[C@]56C)C4(C)C)O[C@H](C(=O)O)[C@@H](O)[C@@H]3O)OC[C@H]2O)[C@H](O)[C@H](O)[C@H]1O (some centres undefined)	inactive
CC1(C)O[C@H]2CC(=O)OC[C@@]23C1=C(O)C(=O)[C@]1(C)C3CC[C@@]2(C)[C@H](c3ccoc3)OC(=O)[C@H]3O[C@]321 (some centres undefined)	inactive
CC1(C)CC[C@]2(C(=O)O)CC[C@]3(C)C(=CCC4[C@@]5(C)C[C@@H](O)[C@H](O)[C@@](C)(CO)C5CC[C@]43C)C2C1 (some centres undefined)	inactive
C[C@@H]1O[C@@H](O[C@H]2[C@H](O[C@H]3[C@H](O[C@H]4CC[C@@]5(C)C(CC[C@]6(C)C5CC=C5[C@@H]7CC(C)(C)C[C@@H](O)[C@]7(C)CC[C@]56C)[C@@]4(C)CO)O[C@H](C(=O)O)[C@@H](O)[C@@H]3O)O[C@H](C(=O)O)[C@H](O)[C@@H]2O)[C@H](O)[C@H](O)[C@H]1O (some centres undefined)	inactive
Cc1sc(C)c(C(=O)NC2(c3ccc(C(=O)O)cc3)CC2)c1Cc1ccc(C(F)(F)F)cc1	inactive
N#Cc1cccc(-c2nc(-c3cccnc3)no2)c1	inactive
O=C(O)Cn1nnc(-c2ccc(CN(CCCCOc3ccc(CN4CCCC4)cc3)CCc3ccccc3)cc2)n1	inactive
C/C(=C/CO)CC[C@H]1[C@]2(C)C[C@H](O)CC(C)(C)[C@H]2CC[C@]1(C)O	inactive
O=C(/C=C/c1ccc(O)cc1)OCC1OC(O)C(OC2OC(CO)C(O)C(O)C2O)C(O)C1O (centres undefined)	inactive
CC1(C)C(=O)CCC2(C)C1C(O)C=C1COC(=O)C12O (centres undefined)	inactive
C=C(CCO)C(=O)OCC1OCC(OC(=O)C(=C)CCO[C@@H]2O[C@H](CO)[C@@H](O)[C@H](O)[C@H]2O)C(O)C1O (some centres undefined)	inactive
CC1=C2C[C@H]3OC(=O)[C@H](O)[C@@]4(O)[C@@H](C)[C@@H](O)[C@H](O)C([C@@]2(C)[C@H](O)[C@@H](O)C1)[C@@]34C (some centres undefined)	inactive
COc1ccnc2[nH]cc(C(=O)C(=O)N3CCN(C(=O)c4ccccc4)CC3C)c12 (centres undefined)	inactive
OC[C@@]1(O)CO[C@@H](OC[C@H]2O[C@@H](OCc3ccccc3)[C@H](O)[C@@H](O)[C@@H]2O)[C@@H]1O	inactive
COc1ccc(/C=C/C(N)=O)cc1OC	inactive
CC(=O)OC(C)C(C)(O)C(=O)O[C@@H]1CC[C@]2(C)CC(=O)C(=C(C)C)C[C@H]2[C@]1(C)OC(C)=O (some centres undefined)	inactive
N[C@@H](CC(=O)Nc1ccc(Oc2cc(F)c(F)cc2Br)cc1)C(=O)O	inactive

Structure (SMILES)	outcome
CC(=O)OC1C(CO)OC(O[C@H]2[C@H](OC(=O)[C@]34CCC(C)(C)C[C@H]3C3=CCC5[C@@]6(C)CC[C@H](O[C@@H]7O[C@H](C(=O)O)[C@@H](O)[C@H](O[C@@H]8OC[C@@H](O)[C@H](O)[C@H]8O)[C@H]7O[C@@H]7O[C@H](CO)[C@H](O)[C@H](O)[C@H]7O)[C@@](C)(C=O)C6CC[C@@]5(C)[C@]3(C)C[C@H]4O)O[C@H](C)[C@H](OC3OC(C)C(OC4OCC(O)C(O)C4O)C(O)C3O)[C@@H]2O)C(O)C1O (some centres undefined)	inactive
O=C(Nc1ccccc1)Nc1ccc(-c2ccc(C(=O)C3CCCC3C(=O)O)cc2)cc1 (centres undefined)	inactive
Cn1c2ccc(NC(=O)c3ccccc3)cc2c(=O)n2nc(C(=O)O)cc12	inactive
C[C@@H]1CCC2C(C)(C)[C@H](O)[C@H](O)C[C@]2(C)[C@@]12Cc1c(O)cc3c(c1O2)CN(CCCC(=O)O)C3=O (some centres undefined)	inactive
CC(C)=CCC[C@@](C)(O)[C@H]1CC[C@]2(C)[C@@H]1[C@H](O)CC1[C@@]3(C)CC[C@H](O[C@@H]4O[C@H](CO)[C@@H](O)[C@H](O)[C@H]4O[C@@H]4O[C@H](CO)[C@@H](O)[C@H](O)[C@H]4O)C(C)(C)[C@@H]3CC[C@]12C (some centres undefined)	inactive
CC1(C)CC[C@]2(C(=O)O[C@@H]3O[C@H](CO)[C@@H](O)[C@H](O)[C@H]3O)CC[C@]3(C)C(=CCC4[C@@]5(C)CC[C@H](O[C@H]6O[C@H](CO)[C@@H](O)[C@H](O[C@@H]7O[C@H](CO)[C@@H](O)[C@H](O)[C@H]7O)[C@H]6O)C(C)(C)C5CC[C@]43C)[C@@H]2C1 (some centres undefined)	inactive
COC(=O)[C@H](Cc1cccc(C(=N)N)c1)[C@@H](C)NC(=O)c1ccc(-c2cc[n+]([O-])cc2)cc1	inactive
C[C@@H]1CC[C@]2(C(=O)O[C@@H]3O[C@H](CO[C@@H]4O[C@H](CO)[C@@H](O)[C@H](O)[C@H]4O)[C@@H](O)[C@H](O)[C@H]3O)CC[C@]3(C)C(=CCC4[C@@]5(C)CC[C@H](O)[C@](C)(C(=O)O)C5CC[C@]43C)[C@@H]2[C@]1(C)O (some centres undefined)	inactive
O=C(OC[C@H]1O[C@H](O[C@]2(CO)O[C@H](CO)[C@@H](O)[C@@H]2O)[C@H](O)[C@@H](O)[C@@H]1O)c1ccc(O)cc1	inactive
CC12CC34CC(O)C5C(CO)(CO)CC(=O)CC5(C)C3CC1C2C4 (centres undefined)	inactive
CC(C)[C@](O)(c1ccc2cc(OC(F)F)c(OC(F)F)cc2c1)c1cn[nH]n1	inactive
O=C(CCCCC1CCCCC1)N1CCC(c2cnc[nH]2)CC1	inactive
CNC(C)C(=O)NC(C(=O)N1CCCC1C(=O)Nc1cccc2ncccc12)C(C)C (centres undefined)	inactive
C=C1CC[C@@]2(OC1)O[C@H]1CC3[C@@H]4CC=C5C[C@H](O[C@H]6OC[C@@H](O)C(O)[C@@H]6O[C@@H]6O[C@@H](C)[C@H](O)[C@@H](O[C@@H]7O[C@H](CO)[C@@H](O)[C@H](O)[C@H]7O)[C@H]6O)C[C@@H](O)[C@]5(C)C4CC[C@]3(C)[C@H]1[C@@H]2C (some centres undefined)	inactive
Cc1c(C)c(NCC(=O)N(C)C2CCN(Cc3ccc(C(N)=O)cc3)CC2)c(C)c(C)c1N	inactive
CC1CCC2(C(=O)O)CCC3(C)C(=CCC4C5(C)CCC(O)C(C)(C(=O)O)C5CCC43C)C2C1(C)O (centres undefined)	inactive
C=C1C[C@]23C[C@H]1CC[C@H]2[C@]1(C)CC[C@H](O)[C@@](C)(C(=O)O)[C@H]1[C@@H]3C(=O)O	inactive
COC(=O)C(CC1(OC(=O)C(C)C)c2ccccc2N2C(=O)C(C)(C)N(O)C21)n1cnc2ccccc2c1=O (centres undefined)	inactive
C=C[C@H]1[C@H](O[C@@H]2O[C@H](CO)[C@@H](O)[C@H](OC(=O)/C=C/c3ccc(O)c(OC)c3)[C@H]2O)OC=C2C(=O)OCC[C@]21O	inactive
